Some structures have more than one record in an assay (separate samples or runs), and their calls can disagree. The source made the active and inactive calls. Rule for the calls: active = hit-call score of the fitted dose curve at least 0.9, where 1 is the maximum; inactive = score below 0.9.
Experiment: ATG_Ets_CIS: Attagene CIS-FACTORIAL HepG2 Assay for human Erythroblast Transformation Specific (ETS) (AID 2282941)
Conditions: HepG2 ETS cis-reporter transcription, actives raise or lower the signal
Experimental: ATG_CIS is a cell-based, multiplexed-readout assay that uses HepG2, a human liver cell line, with measurements taken at 24 hours after chemical dosing in a 24-well plate.ATG_Ets_CIS is one of 52 assay component(s) measured or calculated from the ATG_CIS assay. It is designed to make measurements of mRNA induction, a form of inducible reporter, as detected with fluorescence intensity signals by Reverse transcription polymerase chain reaction (RT-PCR) and Capillary electrophoresis technology.Data from the assay component ATG_Ets_CIS was analyzed into 1 assay endpoint. This assay endpoint, ATG_Ets_CIS, was analyzed with bidirectional fitting relative to DMSO as the negative control and baseline of activity. Using a type of inducible reporter, measures of mRNA for gain or loss-of-signal activity can be used to understand the reporter gene at the transcription factor-level as they relate to the gene ETS1. Furthermore, this assay endpoint can be referred to as a primary readout, because this assay has produced multiple assay endpoints where this one serves a reporter gene function. To generalize the intended target to other relatable targets, this assay endpoint is annotated to the dna binding intended target family, where the subfamily is winged helix-turn-helix.
Human liver HepG2 cells are transiently transfected with multiple reporter transcription units (MRTUs) in 6-well plates using FuGene 6 reagent (Roche; 3 ml FuGene/1 mg DNA). The MRTU constructs are regulated by a cis-regulating element (promoter). […] A major difference between the CIS and TRANS system is that in CIS activities of endogenous TFs are measured, whereas the TRANS assay evaluates changes in activities of exogenous, chimeric NR-Gal4 proteins. […] At the end of 24 hour incubation, total RNA was isolated using TriZol reagent (Invitrogen). The isolated RNA is then reverse-transcribed using oligo(dT) primer and Mo-MLV reverse transcriptase (Invitrogen) with DNAse I (Ambion) treatment for 30 min. The one-tenth of the produced cDNA was amplified by PCR using Taq DNA polymerase (Invitrogen) and two reporter sequence-specific primers. The PCR products were fluorescently labeled by primer extension with 6-arboxyfluorescein (6-FAM) 5'-labeled reporter sequence-specific primer (2 min at 95 C, 20 s at 68 C and 10 min at 72 C) and these products were digested with 5U of HpaI (New England Biolabs) for 2h at 37 C. The fragments were purified using Qiaquick PCR columns (Qiagen), analyzed on an ABI 3130xL genetic analyzer (Applied Biosystems) with peak positions identified by using a set of X-rhodamine (ROX)-labeled MapMarker1000 molecular weight standards (BioVentures). The raw capillary electrophoresis data was processed using Attagraph software (Attagene).

Question: For `COc1cc2c(cc1OC)[C@@]13CCN4CC5=CCO[C@H]6CC(=O)N2[C@H]1[C@H]6[C@H]5C[C@H]43`, which outcome is on record?
Answer: inactive

Question: For `CCN1CCC2(CC1)COc1cc3c(cc12)N(C(=O)c1ccc(-c2ccc(-c4nnc(C)o4)cc2C)cc1)CC3`, which outcome is on record?
Answer: inactive

Question: With `c1cc[c]([Hg][c]2ccccc2)cc1` as the compound, how does the outcome read?
Answer: inactive

Question: With `CCC(=O)c1ccccc1` as the compound, how does the outcome read?
Answer: inactive

Question: With `CCC(=O)C(CC(C)N(C)C)(c1ccccc1)c1ccccc1` (stereo not given) as the compound, how does the outcome read?
Answer: inactive

Question: For `ClCc1cccnc1`, which AC50 is on record?
Answer: 81.3 µM (active)

Question: Which outcome does the source give for `ClC1=C(Cl)[C@]2(Cl)[C@H]3[C@H]([C@H]4C=C[C@H]3C4)[C@@]1(Cl)C2(Cl)Cl` here?
Answer: inactive

Question: For `COP(=O)(OC)O/C(=C\Cl)c1cc(Cl)c(Cl)cc1Cl`, which outcome is on record?
Answer: inactive

Question: With `CCC[CH2][Sn]([Cl])([Cl])[Cl]` as the compound, how does the outcome read?
Answer: inactive

Question: For `O=C(CCl)CCl`, which AC50 is on record?
Answer: 39.1 µM (active)

Question: Which outcome does the source give for `COc1cc(OC)nc(NC(=O)NS(=O)(=O)c2ncccc2C(=O)N(C)C)n1` here?
Answer: inactive

Question: Which outcome does the source give for `CC(C)C1CCC(Cc2ccc(Cl)cc2)C1(O)Cn1cncn1` (stereo not given) here?
Answer: inactive

Question: Which outcome does the source give for `Nc1cccc2ccccc12` here?
Answer: inactive

Question: Which outcome does the source give for `COc1cc(-c2ccc(N)c(OC)c2)ccc1N` here?
Answer: inactive

Question: What about the AC50 of the same compound?
Answer: 100 µM (active)

Question: With `O=C(O)Cc1ccccc1` as the compound, how does the outcome read?
Answer: inactive

Question: For `Clc1ccc(C2(Cn3cncn3)CC(Br)CO2)c(Cl)c1` (stereo not given), which outcome is on record?
Answer: inactive

Question: With `CCNc1nc(NC(C)(C)C)nc(SC)n1` as the compound, how does the outcome read?
Answer: inactive

Question: With `CC(=O)C(Cl)C(=O)N(C)C` (stereo not given) as the compound, how does the AC50 read?
Answer: 100 µM (active)

Question: With `CC(=O)OC(c1ccccc1)C(Cl)(Cl)Cl` (stereo not given) as the compound, how does the outcome read?
Answer: inactive

Question: Which outcome does the source give for `COP(=S)(OC)Oc1cc(Cl)c(Cl)cc1Cl` here?
Answer: inactive

Question: With `O=C1CCCN1` as the compound, how does the outcome read?
Answer: inactive

Question: With `COP(=O)(OC)OC` as the compound, how does the outcome read?
Answer: inactive

Question: For `CCOP(=S)(OCC)SCSP(=S)(OCC)OCC`, which outcome is on record?
Answer: inactive

Question: With `Oc1c(I)cc(I)cc1I` as the compound, how does the outcome read?
Answer: inactive

Question: Which outcome does the source give for `CC(Br)C(=O)O` (stereo not given) here?
Answer: inactive

Question: With `Nc1ccc(-c2ccc(N)c(Cl)c2)cc1Cl` as the compound, how does the outcome read?
Answer: inactive

Question: For `ClC1=C(Cl)[C@]2(Cl)[C@@H]3[C@@H](Cl)[C@@H](Cl)C[C@@H]3[C@@]1(Cl)C2(Cl)Cl`, which outcome is on record?
Answer: inactive

Question: For `O=CC=O`, which outcome is on record?
Answer: inactive

Question: For `Nc1ccc(Cl)cc1C(=O)c1ccccc1`, which outcome is on record?
Answer: inactive

Question: Which outcome does the source give for `O=C1C(Cl)=C(Cl)C(=O)c2ccccc21` here?
Answer: inactive

Question: With `COc1cccc(C=O)c1` as the compound, how does the outcome read?
Answer: inactive

Question: For `CCSC(C)CC1CC(=O)C(C(CC)=NOC/C=C/Cl)=C(O)C1` (stereo not given), which outcome is on record?
Answer: inactive

Question: With `CCc1ccccc1C` as the compound, how does the outcome read?
Answer: inactive

Question: For `O=C(Cc1ccccc1)c1ccccc1`, which outcome is on record?
Answer: inactive

Question: For `CC(C)CCCCCCOC(=O)c1ccccc1C(=O)OCCCCCCC(C)C`, which outcome is on record?
Answer: inactive

Question: With `C[C@H]1CCCC(=O)CCC/C=C/c2cc(O)cc(O)c2C(=O)O1` as the compound, how does the AC50 read?
Answer: 7.35 µM (active)

Question: With `CCCCOCCOC(C)=O` as the compound, how does the outcome read?
Answer: inactive

Question: With `N#CN=C(N)N` as the compound, how does the outcome read?
Answer: inactive

Question: Which outcome does the source give for `O=C(NCO)NCO` here?
Answer: inactive

Source: PubChem BioAssay (EPA / NIEHS)
